# In the library only some 2.4% were active in any assay of this set; here they are far more common.
# Cardiac RTF inh: cardiac RTF calcium desensitization | P19429+P45379 | IANBD-labeled cardiac RTF, Ca2+ fluorescence | inhibition, % at 7.15 µM | 0.12% of 340,000 active;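 active means inhibition above the mean inhibition of all tested compounds plus 3 SD, cut at about 17% in these data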;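 further: assay run at fixed EC70 calcium of 1.6 mM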
# TMEM16A act: mouse TMEM16A channel activation, primary screen | Q8BHY3 | AID 623877 | HEK293 TMEM16A/YFP-H148Q/I152L, iodide quench fluorescence; hits give low values | 0.3% of 340,000 active | B-score at 10 µM;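 active means fluorescence-ratio B-score plate-corrected deviation score at least 3 library SD below zero, with starting fluorescence score within 5 deviations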;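 further: channel opened by trigger with iodide after compound preincubation; score built on the fluorescence ratio of max minus min over baseline; more negative score means more quench and so TMEM16A activation or potentiation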
# Target sequence (Q8BHY3 whole entry, looked up): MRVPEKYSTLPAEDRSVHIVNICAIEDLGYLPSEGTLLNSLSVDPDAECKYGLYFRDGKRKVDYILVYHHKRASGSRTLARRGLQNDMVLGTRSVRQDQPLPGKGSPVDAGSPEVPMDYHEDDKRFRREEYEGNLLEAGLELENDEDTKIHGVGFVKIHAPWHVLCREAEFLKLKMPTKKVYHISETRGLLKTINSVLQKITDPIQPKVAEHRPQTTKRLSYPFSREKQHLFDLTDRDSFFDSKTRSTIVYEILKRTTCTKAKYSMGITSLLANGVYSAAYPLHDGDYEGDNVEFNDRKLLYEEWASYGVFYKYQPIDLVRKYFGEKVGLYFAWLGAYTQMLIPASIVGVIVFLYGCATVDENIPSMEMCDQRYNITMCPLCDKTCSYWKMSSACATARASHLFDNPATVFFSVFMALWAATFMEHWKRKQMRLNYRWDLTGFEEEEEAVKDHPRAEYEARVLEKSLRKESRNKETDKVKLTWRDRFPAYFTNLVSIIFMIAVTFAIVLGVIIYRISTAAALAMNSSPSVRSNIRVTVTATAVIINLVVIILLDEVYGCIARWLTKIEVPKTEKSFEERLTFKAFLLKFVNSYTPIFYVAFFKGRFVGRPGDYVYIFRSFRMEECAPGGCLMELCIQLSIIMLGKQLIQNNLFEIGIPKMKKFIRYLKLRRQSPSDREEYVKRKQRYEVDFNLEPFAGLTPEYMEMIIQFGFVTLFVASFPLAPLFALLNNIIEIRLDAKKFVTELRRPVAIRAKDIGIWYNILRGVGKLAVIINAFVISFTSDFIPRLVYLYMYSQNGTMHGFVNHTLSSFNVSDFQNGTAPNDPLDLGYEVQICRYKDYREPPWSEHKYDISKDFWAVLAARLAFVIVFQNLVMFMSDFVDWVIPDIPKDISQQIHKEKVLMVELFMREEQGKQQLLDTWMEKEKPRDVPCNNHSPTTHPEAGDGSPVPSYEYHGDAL
# CRFR2-BP ag: CRF-BP/CRF-R2 complex agonism; HEK293 CRF-R2/CRF-BP, calcium dye fluorescence (FLIPR); percent of saturating CRF peptide response; activation, % at 13.2 µM; 0.46% of 350,000 active; AID 588473;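 active means activation of at least 50%, plus an integration ratio under a set limit after plate pattern correction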;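 further: plate controls were neutral control wells without compound for no effect and CRF at EC100 for full effect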
# CRFR2-BP antag: antagonists of CRF-binding protein/CRF-R2 receptor complex; HEK293 CRF-R2/CRF-BP, CRF-induced calcium fluorescence; inhibition, % at 11.8 µM; 0.59% of 350,000 active; AID 588475;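 active means inhibition of the ligand-induced calcium signal above about 50% at the single tested concentration, limit read from the data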
# ANO1 block: inhibitors of mouse TMEM16A calcium-activated chloride channel. HEK293 TMEM16A/YFP iodide influx fluorescence, ionomycin. normalized B-score (activity score, 25-100; higher = stronger inhibition) at 10 µM. 1.2% of 310,000 active. AID 588511;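 active means ratio plate-corrected score three or more library SD toward inhibition, starting fluorescence score within five deviations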;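 further: score derived from kinetic fluorescence span divided by baseline fluorescence per well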
# cardiac RTF act: cardiac RTF calcium sensitization. P19429+P45379. IANBD-labeled TnC RTF fluorescence at EC20 calcium; 0% EC20 calcium, 100% full calcium. activation, % at 7.2 µM. 0.24% of 340,000 active;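 active means activation above the mean over all tested compounds plus 3 SD, cut at about 30% in these data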;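 further: rise in fluorescence read as greater calcium sensitivity of cardiac thin filaments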
# TMEM16A reconf: reconfirmed blocker of mouse TMEM16A calcium-activated chloride channel; HEK293 TMEM16A/YFP-H148Q, iodide quench fluorescence; ionomycin added to raise cell calcium; AID 652189; 39% of 2,300 active; inhibition, % at 10 µM; shares compounds with ANO1 block;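 active means mean duplicate percent inhibition, scaled so buffer wells are 0 and the reference blocker 100, over three buffer SD above buffer mean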
# HEK293 Ca mobil: calcium mobilization counter-screen hit for TMEM16A inhibitor series | shares compounds with ANO1 block | TMEM16A/YFP HEK293, Fluo4 calcium mobilization | calcium response (% of ionomycin), % at 10 µM | 2% of 2,300 active;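 active means duplicate-averaged calcium signal over 20% of the ionomycin maximum, relative to buffer baseline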;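 further: each well's signal is peak minus trough fluorescence divided by its pre-addition baseline; 0% = buffer wells and 100% = ionomycin wells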
# YFP-HEK293 quench: parental YFP-HEK293 iodide quench counter-screen activity; 2,300 tested, under 10 active; YFP ratio F(max-min)/F0 at 10 µM; ionomycin; shares compounds with ANO1 block; AID 652233;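 active means yellow fluorescent protein signal ratio exceeding the buffer control mean by over 5 SD of those controls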;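 further: ratio is mean of duplicate wells from kinetic YFP trace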
# ClC-1 rat inh: selectivity of TMEM16A inhibitors: inhibition of rat ClC-1 chloride channel. ratio percent, % at 10 µM. AID 652236. 2,300 tested, under 10 active. shares compounds with ANO1 block. CHO ClC-1-YFP, iodide influx fluorescence quench; iodide control reads 0, buffer control 100;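 active means duplicate-mean ratio percent above the mean of iodide-only control wells, which defines zero, plus 5 of their SD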;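 further: higher percent means stronger block of ClC-1 iodide influx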
# * hit, by the source's call; i = inactive; . = not tested or not shown.
SMILES,Cardiac RTF inh,TMEM16A act,CRFR2-BP ag,CRFR2-BP antag,ANO1 block,cardiac RTF act,TMEM16A reconf,HEK293 Ca mobil,YFP-HEK293 quench,ClC-1 rat inh
CC(=O)C1=C(O)C(=O)N(c2ccccn2)C1c1ccc(C)cc1 (configuration not stated),-10,i,2,1,i,5,.,.,.,.
CC(C)C(=O)N1CCN(c2nc(-c3ccc(Cl)cc3)cs2)CC1,1,i,-1,18,25*,-4,34%*,i,-1.1,-12
CN(C)c1nccc(N(Cc2ccccc2)Cc2ccccc2)c1C#N,-2,i,1,4,25*,-1,i,i,-1.2,-8
COc1ccccc1NC(=O)C(Sc1ccccc1)c1ccccc1 (configuration not stated),-5,i,3,33,i,-2,.,.,.,.
CNC[C@@H]1OCc2ccccc2-c2c(n(C)c3ccccc23)C(=O)N([C@H](C)CO)C[C@@H]1C,.,.,0,5,.,.,.,.,.,.
CC(NC(=O)CSc1nc(=O)cc(N)n1CCc1ccccc1)c1ccccc1 (configuration not stated),7,i,-1,-9,i,6,.,.,.,.
O=C(Nc1ccc(Cl)c(C(F)(F)F)c1)[C@@H]1CC=C[C@@H]2CCN(C3CC3)C(=O)[C@@H]21,3,i,-1,-10,i,3,.,.,.,.
COc1ccc(CCNc2oc(COc3ccc(Br)cc3)nc2C#N)cc1OC,-7,i,-5,14,100*,-2,i,i,-0.96,-18
O=C(Nc1ccccc1O)c1ccccc1O,-3,i,17,47,100*,4,32%*,i,-1,-26
COc1ccc(CNC(=O)CN(Cc2ccccc2)C(=O)c2csnn2)cc1,-9,i,1,-10,i,-5,.,.,.,.
COC(/C(=N/O)c1ccc(Cl)cc1)c1ccccc1 (configuration not stated),2,i,1,17,100*,-7,26%*,i,-1.3,-26
CCOc1ccc(S(=O)(=O)N2CCC(C(=O)NCc3ccco3)CC2)cc1C,-16,i,0,8,i,-2,.,.,.,.
N#C/C(=N\Nc1cccc(C(F)(F)F)c1)C(=O)c1ccsc1,-4,i,35,44,25*,1,38%*,i,-1.1,-19
CC12CCC3C(CCC4CC(O)CCC43C)C1CC(O)C2 (configuration not stated),7,i,10,8,.,3,.,.,.,.
CC(Oc1ccc(Cl)cc1)c1ccnn1S(=O)(=O)c1ccccc1 (configuration not stated),-1,i,0,44,100*,-1,32%*,i,-1.1,-12
CCOC(=O)c1[nH]c2ccc(OC)cc2c1NC(=O)CN1CCSCC1,-7,i,-1,-4,100*,10,i,i,-0.94,3
COc1cccc(NC(=O)CN(C)C(=O)c2cccc(S(=O)(=O)N3CCN(c4ccc(F)cc4)CC3)c2)c1,-20,i,0,-9,100*,-14,i,i,-0.98,-2
Cc1cc(C)n(-c2nc3sc4c(c3c3nnc(SC(C)C)n23)CC(C)(C)OC4)n1,2,i,-1,20,100*,4,i,i,-1,-7
Cc1ccc(C(=O)NCC(=O)OCC(=O)N(CC(C)C)c2c(N)n(Cc3ccccc3)c(=O)[nH]c2=O)cc1,-6,i,1,21,i,27,.,.,.,.
